# Assay results reported in the supplement of paper PMC4466140.
# Assays:
# Test in all cases: SPOT peptide array binding signal intensity (averaged, normalized) (arbitrary units (background-subtracted, floor 0; scale differs between SH3 domains)); higher = stronger binding of the SH3 domain to the peptide
# SpBzz1-D2 = target: SpBzz1-D2
# In short: (§1)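 To measure binding, SH3 domains from four yeast species were fused to GST, expressed in E. coli BL21(DE3) and purified on glutathione Sepharose. Each domain was incubated at 10 μg/ml overnight at 4°C on cellulose membranes with synthetic 15-mer peptides whose cysteines were replaced by serines. Anti-GST antibody, an HRP anti-mouse secondary and luminol were used for detection, and images were quantified with Genespotter. Reported binding signal is normalized, background-subtracted spot intensity averaged over replicates, in arbitrary units that differ between domains.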
# SpCyk3 = target: SpCyk3
# In short: as §1
# SpHof1 = target: SpHof1
# In short: as §1
# SpHof1-2 = target: SpHof1-2
# In short: as §1
# SpHof1-3 = target: SpHof1-3
# In short: as §1
# SpHse1 = target: SpHse1
# In short: as §1
# SpLsb1 = target: SpLsb1
# In short: as §1
# SpLsb4 = target: SpLsb4
# In short: as §1
# SpMyo1 = target: SpMyo1
# In short: as §1
# SpNbp2 = target: SpNbp2
# In short: as §1
# SpPex13 = target: SpPex13
# In short: as §1
# SpRvs167 = target: SpRvs167
# In short: as §1
# SpSla1-D1-D2 = target: SpSla1-D1-D2
# In short: as §1
# SpSla1-D3 = target: SpSla1-D3
# In short: as §1
# AgAbp1 = target: AgAbp1
# In short: as §1
# AgBbc1 = target: AgBbc1
# In short: as §1
# AgBem1-D1 = target: AgBem1-D1
# In short: as §1
# AgBzz1-D1 = target: AgBzz1-D1
# In short: as §1
# AgBzz1-D2 = target: AgBzz1-D2
# In short: as §1
# AgCyk3 = target: AgCyk3
# In short: as §1
# AgFus1 = target: AgFus1
# In short: as §1
# AgHof1 = target: AgHof1
# In short: as §1
# AgHse1 = target: AgHse1
# In short: as §1
# AgLsb1 = target: AgLsb1
# In short: as §1
# AgLsb4 = target: AgLsb4
# In short: as §1
# AgMyo5 = target: AgMyo5
# In short: as §1
# AgNbp2 = target: AgNbp2
# In short: as §1
# AgRvs167 = target: AgRvs167
# In short: as §1
# AgSho1 = target: AgSho1
# In short: as §1
# AgSla1-D1-D2 = target: AgSla1-D1-D2
# In short: as §1
# AgSla1-D3 = target: AgSla1-D3
# In short: as §1
# CaAbp1-D1 = target: CaAbp1-D1
# In short: as §1
# CaAbp1-D2 = target: CaAbp1-D2
# In short: as §1
# CaBbc1 = target: CaBbc1
# In short: as §1
# CaBem1-D1 = target: CaBem1-D1
# In short: as §1
# CaBzz1-D1 = target: CaBzz1-D1
# In short: as §1
# CaBzz1-D2 = target: CaBzz1-D2
# In short: as §1
# CaCyk3 = target: CaCyk3
# In short: as §1
# CaFus1 = target: CaFus1
# In short: as §1
# CaHof1 = target: CaHof1
# In short: as §1
# CaHse1 = target: CaHse1
# In short: as §1
# CaLsb1 = target: CaLsb1
# In short: as §1
# CaLsb4 = target: CaLsb4
# In short: as §1
# CaMyo5 = target: CaMyo5
# In short: as §1
# CaNbp2 = target: CaNbp2
# In short: as §1
# CaRvs167 = target: CaRvs167
# In short: as §1
# CaRvs167-3 = target: CaRvs167-3
# In short: as §1
# CaSho1 = target: CaSho1
# In short: as §1
# CaSla1-D1-D2 = target: CaSla1-D1-D2
# In short: as §1
# CaSla1-D3 = target: CaSla1-D3
# In short: as §1
# ScAbp1 = target: ScAbp1
# In short: as §1
# ScBbc1 = target: ScBbc1
# In short: as §1
# ScBem1-D1 = target: ScBem1-D1
# In short: as §1
# ScBzz1-D1 = target: ScBzz1-D1
# In short: as §1
# ScBzz1-D2 = target: ScBzz1-D2
# In short: as §1
# ScCyk3 = target: ScCyk3
# In short: as §1
# ScFus1 = target: ScFus1
# In short: as §1
# ScHof1 = target: ScHof1
# In short: as §1
# ScHse1 = target: ScHse1
# In short: as §1
# ScLsb1 = target: ScLsb1
# In short: as §1
# ScLsb2 = target: ScLsb2
# In short: as §1
# ScLsb3 = target: ScLsb3
# In short: as §1
# ScLsb4 = target: ScLsb4
# In short: as §1
# ScMyo3 = target: ScMyo3
# In short: as §1
# ScMyo5 = target: ScMyo5
# In short: as §1
# ScNbp2 = target: ScNbp2
# In short: as §1
# ScPex13 = target: ScPex13
# In short: as §1
# ScRvs167 = target: ScRvs167
# In short: as §1
# ScSho1 = target: ScSho1
# In short: as §1
# ScSla1-D1-D2 = target: ScSla1-D1-D2
# In short: as §1
# ScSla1-D3 = target: ScSla1-D3
# In short: as §1
# SpAbp1-D1 = target: SpAbp1-D1
# In short: as §1
# SpBbc1 = target: SpBbc1
# In short: as §1
# SpBzz1-D1 = target: SpBzz1-D1
# In short: as §1
binder,measurement,setting,value
FYNRTAFQLPGDARV,SPOT peptide array binding signal intensity,SpBzz1-D2,≤ 0
same,SPOT peptide array binding signal intensity,SpCyk3,2
same,SPOT peptide array binding signal intensity,SpHof1,4
same,SPOT peptide array binding signal intensity,SpHof1-2,1.5
same,SPOT peptide array binding signal intensity,SpHof1-3,22.5
same,SPOT peptide array binding signal intensity,SpHse1,21.5
same,SPOT peptide array binding signal intensity,SpLsb1,216
same,SPOT peptide array binding signal intensity,SpLsb4,≤ 0
same,SPOT peptide array binding signal intensity,SpMyo1,17.5
same,SPOT peptide array binding signal intensity,SpNbp2,2.5
same,SPOT peptide array binding signal intensity,SpPex13,2
same,SPOT peptide array binding signal intensity,SpRvs167,≤ 0
same,SPOT peptide array binding signal intensity,SpSla1-D1-D2,≤ 0
same,SPOT peptide array binding signal intensity,SpSla1-D3,0.5
APKREAPKPPANTSP,SPOT peptide array binding signal intensity,AgAbp1,1
same,SPOT peptide array binding signal intensity,AgBbc1,112
same,SPOT peptide array binding signal intensity,AgBem1-D1,34
same,SPOT peptide array binding signal intensity,AgBzz1-D1,178
same,SPOT peptide array binding signal intensity,AgBzz1-D2,2.5
same,SPOT peptide array binding signal intensity,AgCyk3,≤ 0
same,SPOT peptide array binding signal intensity,AgFus1,≤ 0
same,SPOT peptide array binding signal intensity,AgHof1,6
same,SPOT peptide array binding signal intensity,AgHse1,≤ 0
same,SPOT peptide array binding signal intensity,AgLsb1,4.5
same,SPOT peptide array binding signal intensity,AgLsb4,≤ 0
same,SPOT peptide array binding signal intensity,AgMyo5,265
same,SPOT peptide array binding signal intensity,AgNbp2,382
same,SPOT peptide array binding signal intensity,AgRvs167,≤ 0
same,SPOT peptide array binding signal intensity,AgSho1,≤ 0
same,SPOT peptide array binding signal intensity,AgSla1-D1-D2,≤ 0
same,SPOT peptide array binding signal intensity,AgSla1-D3,8
same,SPOT peptide array binding signal intensity,CaAbp1-D1,6
same,SPOT peptide array binding signal intensity,CaAbp1-D2,11
same,SPOT peptide array binding signal intensity,CaBbc1,251
same,SPOT peptide array binding signal intensity,CaBem1-D1,14
same,SPOT peptide array binding signal intensity,CaBzz1-D1,2040
same,SPOT peptide array binding signal intensity,CaBzz1-D2,2090
same,SPOT peptide array binding signal intensity,CaCyk3,≤ 0
same,SPOT peptide array binding signal intensity,CaFus1,18
same,SPOT peptide array binding signal intensity,CaHof1,≤ 0
same,SPOT peptide array binding signal intensity,CaHse1,1.5
same,SPOT peptide array binding signal intensity,CaLsb1,≤ 0
same,SPOT peptide array binding signal intensity,CaLsb4,≤ 0
same,SPOT peptide array binding signal intensity,CaMyo5,1.75
same,SPOT peptide array binding signal intensity,CaNbp2,1520
same,SPOT peptide array binding signal intensity,CaRvs167,0.5
same,SPOT peptide array binding signal intensity,CaRvs167-3,2
same,SPOT peptide array binding signal intensity,CaSho1,≤ 0
same,SPOT peptide array binding signal intensity,CaSla1-D1-D2,106
same,SPOT peptide array binding signal intensity,CaSla1-D3,0.25
same,SPOT peptide array binding signal intensity,ScAbp1,≤ 0
same,SPOT peptide array binding signal intensity,ScBbc1,156
same,SPOT peptide array binding signal intensity,ScBem1-D1,4.5
same,SPOT peptide array binding signal intensity,ScBzz1-D1,348
same,SPOT peptide array binding signal intensity,ScBzz1-D2,5
same,SPOT peptide array binding signal intensity,ScCyk3,≤ 0
same,SPOT peptide array binding signal intensity,ScFus1,≤ 0
same,SPOT peptide array binding signal intensity,ScHof1,≤ 0
same,SPOT peptide array binding signal intensity,ScHse1,≤ 0
same,SPOT peptide array binding signal intensity,ScLsb1,≤ 0
same,SPOT peptide array binding signal intensity,ScLsb2,≤ 0
same,SPOT peptide array binding signal intensity,ScLsb3,4.5
same,SPOT peptide array binding signal intensity,ScLsb4,≤ 0
same,SPOT peptide array binding signal intensity,ScMyo3,616
same,SPOT peptide array binding signal intensity,ScMyo5,414
same,SPOT peptide array binding signal intensity,ScNbp2,1140
same,SPOT peptide array binding signal intensity,ScPex13,47.8
same,SPOT peptide array binding signal intensity,ScRvs167,1
same,SPOT peptide array binding signal intensity,ScSho1,≤ 0
same,SPOT peptide array binding signal intensity,ScSla1-D1-D2,738
same,SPOT peptide array binding signal intensity,ScSla1-D3,16.2
same,SPOT peptide array binding signal intensity,SpAbp1-D1,15
same,SPOT peptide array binding signal intensity,SpBbc1,1
same,SPOT peptide array binding signal intensity,SpBzz1-D1,86
same,SPOT peptide array binding signal intensity,SpBzz1-D2,0.25
same,SPOT peptide array binding signal intensity,SpCyk3,≤ 0
same,SPOT peptide array binding signal intensity,SpHof1,≤ 0
same,SPOT peptide array binding signal intensity,SpHof1-2,≤ 0
same,SPOT peptide array binding signal intensity,SpHof1-3,6.25
same,SPOT peptide array binding signal intensity,SpHse1,3.5
same,SPOT peptide array binding signal intensity,SpLsb1,≤ 0
same,SPOT peptide array binding signal intensity,SpLsb4,≤ 0
same,SPOT peptide array binding signal intensity,SpMyo1,1270
same,SPOT peptide array binding signal intensity,SpNbp2,1
same,SPOT peptide array binding signal intensity,SpPex13,≤ 0
same,SPOT peptide array binding signal intensity,SpRvs167,2.67
same,SPOT peptide array binding signal intensity,SpSla1-D1-D2,≤ 0
same,SPOT peptide array binding signal intensity,SpSla1-D3,0.5
LLLLFVPDSPYDPAI,SPOT peptide array binding signal intensity,AgAbp1,1
same,SPOT peptide array binding signal intensity,AgBbc1,0.75
same,SPOT peptide array binding signal intensity,AgBem1-D1,27
same,SPOT peptide array binding signal intensity,AgBzz1-D1,17.5
same,SPOT peptide array binding signal intensity,AgBzz1-D2,20.5
same,SPOT peptide array binding signal intensity,AgCyk3,3
same,SPOT peptide array binding signal intensity,AgFus1,2370
same,SPOT peptide array binding signal intensity,AgHof1,2.25
same,SPOT peptide array binding signal intensity,AgHse1,277
same,SPOT peptide array binding signal intensity,AgLsb1,≤ 0
same,SPOT peptide array binding signal intensity,AgLsb4,636
same,SPOT peptide array binding signal intensity,AgMyo5,1
same,SPOT peptide array binding signal intensity,AgNbp2,63
same,SPOT peptide array binding signal intensity,AgRvs167,1.67
same,SPOT peptide array binding signal intensity,AgSho1,212
same,SPOT peptide array binding signal intensity,AgSla1-D1-D2,≤ 0
same,SPOT peptide array binding signal intensity,AgSla1-D3,0.5
same,SPOT peptide array binding signal intensity,CaAbp1-D1,11
same,SPOT peptide array binding signal intensity,CaAbp1-D2,1
same,SPOT peptide array binding signal intensity,CaBbc1,≤ 0
same,SPOT peptide array binding signal intensity,CaBem1-D1,≤ 0
same,SPOT peptide array binding signal intensity,CaBzz1-D1,43.5
same,SPOT peptide array binding signal intensity,CaBzz1-D2,19.5
same,SPOT peptide array binding signal intensity,CaCyk3,1
same,SPOT peptide array binding signal intensity,CaFus1,5080
same,SPOT peptide array binding signal intensity,CaHof1,66.8
same,SPOT peptide array binding signal intensity,CaHse1,92
same,SPOT peptide array binding signal intensity,CaLsb1,1.5
same,SPOT peptide array binding signal intensity,CaLsb4,≤ 0
same,SPOT peptide array binding signal intensity,CaMyo5,6.25
